# A number with no mark means an inactive call.
# Experiments:
# Test in all cases: log2 ratio of Biotin-Ahx-Ub-VS probe labelling (fragment/DMSO); higher = less target engagement (more negative = stronger competition), active = hit call of the paper (q ≤ 0.05, log2 ratio ≤ -1)
# Details in all cases: compound concentration: 200 uM; treatment time: 3 h
# USP9X = USP9X (UniProt Q93008)
# Method in brief: (§1)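 HEK293T lysate (495 µg per sample, in Tris/CHAPS/IGEPAL buffer with protease inhibitors) was treated in triplicate with fragment at 200 µM or with DMSO for 3 h. It was then treated with Biotin-Ahx-Ub-VS (0.5 µM final) for 1 h. Labelled DUBs were NeutrAvidin-enriched, digested with LysC and trypsin, and run by diaPASEF LC-MS/MS. Spectronaut label-free quantities were global-median-normalised. Values are average log2 ratios fragment/DMSO by unpaired t-test, using proteins with ≥2 unique peptides.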
# UniProt O00487 = molecular target: UniProt O00487
# Method in brief: as §1
# UniProt O00507 = molecular target: UniProt O00507
# Method in brief: as §1
# UniProt P51784 = molecular target: UniProt P51784
# Method in brief: as §1
# UniProt Q5T2D3 = molecular target: T1, UniProt Q5T2D3
# T1 sequence (whole entry): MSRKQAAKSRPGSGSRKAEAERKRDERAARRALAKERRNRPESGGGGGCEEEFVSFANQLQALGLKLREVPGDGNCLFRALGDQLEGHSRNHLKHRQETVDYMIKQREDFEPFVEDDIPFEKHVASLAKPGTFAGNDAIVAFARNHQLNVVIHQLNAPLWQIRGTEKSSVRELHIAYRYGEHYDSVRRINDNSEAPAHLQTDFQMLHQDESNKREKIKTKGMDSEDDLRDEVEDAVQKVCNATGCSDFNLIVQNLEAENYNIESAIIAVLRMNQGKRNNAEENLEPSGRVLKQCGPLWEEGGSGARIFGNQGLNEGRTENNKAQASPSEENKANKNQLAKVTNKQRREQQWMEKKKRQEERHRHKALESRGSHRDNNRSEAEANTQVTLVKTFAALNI
# Method in brief: as §1
# UniProt Q8TE49 = molecular target: T2, UniProt Q8TE49
# T2 sequence (whole entry): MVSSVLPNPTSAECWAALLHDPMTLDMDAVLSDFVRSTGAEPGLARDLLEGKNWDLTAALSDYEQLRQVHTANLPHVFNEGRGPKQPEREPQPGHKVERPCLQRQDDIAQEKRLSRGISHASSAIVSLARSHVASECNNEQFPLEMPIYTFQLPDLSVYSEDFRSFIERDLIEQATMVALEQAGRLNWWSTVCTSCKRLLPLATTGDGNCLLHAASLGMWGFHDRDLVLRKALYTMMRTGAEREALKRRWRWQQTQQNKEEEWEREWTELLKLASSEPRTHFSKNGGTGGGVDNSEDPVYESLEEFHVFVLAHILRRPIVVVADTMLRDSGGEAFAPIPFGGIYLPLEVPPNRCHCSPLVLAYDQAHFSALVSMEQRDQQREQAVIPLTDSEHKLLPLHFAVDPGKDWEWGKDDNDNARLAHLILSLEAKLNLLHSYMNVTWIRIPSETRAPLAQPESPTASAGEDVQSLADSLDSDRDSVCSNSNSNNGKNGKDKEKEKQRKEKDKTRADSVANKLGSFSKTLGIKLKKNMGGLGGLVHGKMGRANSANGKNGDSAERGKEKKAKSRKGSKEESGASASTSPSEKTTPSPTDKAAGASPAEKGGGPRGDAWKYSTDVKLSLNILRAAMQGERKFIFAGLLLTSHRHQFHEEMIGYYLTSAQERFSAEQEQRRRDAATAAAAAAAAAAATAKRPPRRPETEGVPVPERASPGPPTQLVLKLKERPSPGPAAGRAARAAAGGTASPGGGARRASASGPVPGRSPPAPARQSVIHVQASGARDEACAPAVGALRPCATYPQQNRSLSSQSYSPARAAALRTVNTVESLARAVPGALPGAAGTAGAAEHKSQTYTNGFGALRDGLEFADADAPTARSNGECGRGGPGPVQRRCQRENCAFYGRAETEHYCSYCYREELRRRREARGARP
# Method in brief: as §1
# UniProt Q9P2H5 = molecular target: T3, UniProt Q9P2H5
# T3 sequence (whole entry): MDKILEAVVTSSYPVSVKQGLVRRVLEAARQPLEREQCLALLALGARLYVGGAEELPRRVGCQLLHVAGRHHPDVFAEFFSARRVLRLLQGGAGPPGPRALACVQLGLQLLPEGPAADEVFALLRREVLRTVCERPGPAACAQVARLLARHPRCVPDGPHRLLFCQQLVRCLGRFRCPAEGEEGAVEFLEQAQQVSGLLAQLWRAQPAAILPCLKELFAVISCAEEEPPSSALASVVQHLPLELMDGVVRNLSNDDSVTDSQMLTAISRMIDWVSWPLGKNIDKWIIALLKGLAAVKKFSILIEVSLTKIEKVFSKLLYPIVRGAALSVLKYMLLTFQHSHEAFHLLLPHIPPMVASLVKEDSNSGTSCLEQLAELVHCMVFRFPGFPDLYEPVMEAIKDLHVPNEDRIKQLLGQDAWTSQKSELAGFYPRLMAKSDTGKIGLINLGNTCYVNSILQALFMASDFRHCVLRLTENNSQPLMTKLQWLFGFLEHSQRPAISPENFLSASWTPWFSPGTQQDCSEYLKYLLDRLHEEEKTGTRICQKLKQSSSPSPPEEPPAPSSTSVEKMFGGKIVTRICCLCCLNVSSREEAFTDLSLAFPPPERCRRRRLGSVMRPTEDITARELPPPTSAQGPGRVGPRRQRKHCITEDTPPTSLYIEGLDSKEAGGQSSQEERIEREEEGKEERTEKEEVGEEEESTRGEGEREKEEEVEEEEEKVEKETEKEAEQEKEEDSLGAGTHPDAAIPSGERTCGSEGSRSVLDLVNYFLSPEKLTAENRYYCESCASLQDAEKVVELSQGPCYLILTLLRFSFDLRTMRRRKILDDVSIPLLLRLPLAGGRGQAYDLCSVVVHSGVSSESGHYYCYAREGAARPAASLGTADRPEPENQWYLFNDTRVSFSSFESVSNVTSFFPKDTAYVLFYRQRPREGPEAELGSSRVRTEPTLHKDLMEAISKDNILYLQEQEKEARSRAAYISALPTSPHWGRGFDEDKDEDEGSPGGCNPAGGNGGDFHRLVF
# Method in brief: as §1
# UniProt Q9UGI0 = molecular target: T4, UniProt Q9UGI0
# T4 sequence (whole entry): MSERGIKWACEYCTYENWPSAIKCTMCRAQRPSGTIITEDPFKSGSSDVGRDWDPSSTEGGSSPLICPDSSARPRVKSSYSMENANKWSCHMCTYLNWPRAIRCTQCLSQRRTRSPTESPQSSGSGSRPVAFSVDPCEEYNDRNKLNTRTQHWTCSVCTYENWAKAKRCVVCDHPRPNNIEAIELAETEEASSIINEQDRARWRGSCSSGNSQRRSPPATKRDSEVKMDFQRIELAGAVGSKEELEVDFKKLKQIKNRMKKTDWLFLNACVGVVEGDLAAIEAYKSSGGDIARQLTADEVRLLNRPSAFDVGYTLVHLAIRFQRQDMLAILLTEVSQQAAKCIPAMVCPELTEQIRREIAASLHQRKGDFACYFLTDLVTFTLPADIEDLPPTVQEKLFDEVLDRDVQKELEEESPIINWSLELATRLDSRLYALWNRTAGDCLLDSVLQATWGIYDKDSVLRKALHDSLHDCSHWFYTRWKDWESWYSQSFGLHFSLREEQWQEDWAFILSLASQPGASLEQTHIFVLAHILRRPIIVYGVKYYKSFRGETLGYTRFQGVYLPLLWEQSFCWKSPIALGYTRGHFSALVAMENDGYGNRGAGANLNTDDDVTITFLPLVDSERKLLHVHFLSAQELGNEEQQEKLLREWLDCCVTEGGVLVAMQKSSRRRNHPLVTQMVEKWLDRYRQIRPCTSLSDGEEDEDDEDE
# Method in brief: as §1
# YOD1 = molecular target: T5, YOD1 (UniProt Q5VVQ6)
# T5 sequence (whole entry): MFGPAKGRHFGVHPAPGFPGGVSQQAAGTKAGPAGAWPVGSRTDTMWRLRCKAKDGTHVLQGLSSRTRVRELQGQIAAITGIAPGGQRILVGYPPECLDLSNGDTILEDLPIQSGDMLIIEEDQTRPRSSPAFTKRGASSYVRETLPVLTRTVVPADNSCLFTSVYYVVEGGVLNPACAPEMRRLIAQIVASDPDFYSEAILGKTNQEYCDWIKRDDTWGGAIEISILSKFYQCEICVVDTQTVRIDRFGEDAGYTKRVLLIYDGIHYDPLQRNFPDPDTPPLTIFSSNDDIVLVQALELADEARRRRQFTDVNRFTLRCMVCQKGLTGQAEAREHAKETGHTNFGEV
# Method in brief: as §1
# Sequence of UniProt O00487 (O00487 whole entry): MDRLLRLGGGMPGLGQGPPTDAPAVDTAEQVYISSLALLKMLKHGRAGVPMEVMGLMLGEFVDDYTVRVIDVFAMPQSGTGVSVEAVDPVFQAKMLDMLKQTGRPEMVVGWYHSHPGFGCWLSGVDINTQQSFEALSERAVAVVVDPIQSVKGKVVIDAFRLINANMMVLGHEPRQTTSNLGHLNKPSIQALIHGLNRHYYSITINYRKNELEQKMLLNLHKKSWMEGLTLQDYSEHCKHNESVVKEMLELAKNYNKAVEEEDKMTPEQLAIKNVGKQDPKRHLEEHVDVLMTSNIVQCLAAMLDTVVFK
# Sequence of UniProt P51784 (P51784 whole entry): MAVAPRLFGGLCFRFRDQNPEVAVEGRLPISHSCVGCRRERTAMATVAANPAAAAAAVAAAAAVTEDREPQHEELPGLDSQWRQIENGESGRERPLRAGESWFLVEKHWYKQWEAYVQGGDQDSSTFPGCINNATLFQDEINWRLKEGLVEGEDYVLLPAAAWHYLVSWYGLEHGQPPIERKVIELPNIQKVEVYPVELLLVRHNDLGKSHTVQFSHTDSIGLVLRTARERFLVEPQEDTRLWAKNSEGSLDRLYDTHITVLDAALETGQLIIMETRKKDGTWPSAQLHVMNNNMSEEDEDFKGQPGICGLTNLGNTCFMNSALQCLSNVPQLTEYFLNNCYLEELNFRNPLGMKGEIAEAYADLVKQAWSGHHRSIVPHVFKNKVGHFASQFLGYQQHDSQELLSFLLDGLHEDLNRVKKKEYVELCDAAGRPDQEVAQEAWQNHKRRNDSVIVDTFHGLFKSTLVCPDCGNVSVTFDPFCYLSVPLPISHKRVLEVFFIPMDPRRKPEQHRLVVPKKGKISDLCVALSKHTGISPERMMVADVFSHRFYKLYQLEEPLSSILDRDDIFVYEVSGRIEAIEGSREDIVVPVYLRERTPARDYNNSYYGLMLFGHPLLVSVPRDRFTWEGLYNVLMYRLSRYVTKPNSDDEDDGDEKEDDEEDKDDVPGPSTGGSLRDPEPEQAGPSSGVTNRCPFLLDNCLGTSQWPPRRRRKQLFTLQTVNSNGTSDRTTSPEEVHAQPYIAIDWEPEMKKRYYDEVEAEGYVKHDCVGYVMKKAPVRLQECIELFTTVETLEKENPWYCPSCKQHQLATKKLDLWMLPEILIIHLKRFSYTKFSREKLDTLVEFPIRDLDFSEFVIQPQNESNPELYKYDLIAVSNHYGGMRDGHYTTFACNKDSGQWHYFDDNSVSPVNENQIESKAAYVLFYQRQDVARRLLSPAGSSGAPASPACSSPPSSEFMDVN
# Sequence of USP9X (Q93008 whole entry, the tested form may be a part): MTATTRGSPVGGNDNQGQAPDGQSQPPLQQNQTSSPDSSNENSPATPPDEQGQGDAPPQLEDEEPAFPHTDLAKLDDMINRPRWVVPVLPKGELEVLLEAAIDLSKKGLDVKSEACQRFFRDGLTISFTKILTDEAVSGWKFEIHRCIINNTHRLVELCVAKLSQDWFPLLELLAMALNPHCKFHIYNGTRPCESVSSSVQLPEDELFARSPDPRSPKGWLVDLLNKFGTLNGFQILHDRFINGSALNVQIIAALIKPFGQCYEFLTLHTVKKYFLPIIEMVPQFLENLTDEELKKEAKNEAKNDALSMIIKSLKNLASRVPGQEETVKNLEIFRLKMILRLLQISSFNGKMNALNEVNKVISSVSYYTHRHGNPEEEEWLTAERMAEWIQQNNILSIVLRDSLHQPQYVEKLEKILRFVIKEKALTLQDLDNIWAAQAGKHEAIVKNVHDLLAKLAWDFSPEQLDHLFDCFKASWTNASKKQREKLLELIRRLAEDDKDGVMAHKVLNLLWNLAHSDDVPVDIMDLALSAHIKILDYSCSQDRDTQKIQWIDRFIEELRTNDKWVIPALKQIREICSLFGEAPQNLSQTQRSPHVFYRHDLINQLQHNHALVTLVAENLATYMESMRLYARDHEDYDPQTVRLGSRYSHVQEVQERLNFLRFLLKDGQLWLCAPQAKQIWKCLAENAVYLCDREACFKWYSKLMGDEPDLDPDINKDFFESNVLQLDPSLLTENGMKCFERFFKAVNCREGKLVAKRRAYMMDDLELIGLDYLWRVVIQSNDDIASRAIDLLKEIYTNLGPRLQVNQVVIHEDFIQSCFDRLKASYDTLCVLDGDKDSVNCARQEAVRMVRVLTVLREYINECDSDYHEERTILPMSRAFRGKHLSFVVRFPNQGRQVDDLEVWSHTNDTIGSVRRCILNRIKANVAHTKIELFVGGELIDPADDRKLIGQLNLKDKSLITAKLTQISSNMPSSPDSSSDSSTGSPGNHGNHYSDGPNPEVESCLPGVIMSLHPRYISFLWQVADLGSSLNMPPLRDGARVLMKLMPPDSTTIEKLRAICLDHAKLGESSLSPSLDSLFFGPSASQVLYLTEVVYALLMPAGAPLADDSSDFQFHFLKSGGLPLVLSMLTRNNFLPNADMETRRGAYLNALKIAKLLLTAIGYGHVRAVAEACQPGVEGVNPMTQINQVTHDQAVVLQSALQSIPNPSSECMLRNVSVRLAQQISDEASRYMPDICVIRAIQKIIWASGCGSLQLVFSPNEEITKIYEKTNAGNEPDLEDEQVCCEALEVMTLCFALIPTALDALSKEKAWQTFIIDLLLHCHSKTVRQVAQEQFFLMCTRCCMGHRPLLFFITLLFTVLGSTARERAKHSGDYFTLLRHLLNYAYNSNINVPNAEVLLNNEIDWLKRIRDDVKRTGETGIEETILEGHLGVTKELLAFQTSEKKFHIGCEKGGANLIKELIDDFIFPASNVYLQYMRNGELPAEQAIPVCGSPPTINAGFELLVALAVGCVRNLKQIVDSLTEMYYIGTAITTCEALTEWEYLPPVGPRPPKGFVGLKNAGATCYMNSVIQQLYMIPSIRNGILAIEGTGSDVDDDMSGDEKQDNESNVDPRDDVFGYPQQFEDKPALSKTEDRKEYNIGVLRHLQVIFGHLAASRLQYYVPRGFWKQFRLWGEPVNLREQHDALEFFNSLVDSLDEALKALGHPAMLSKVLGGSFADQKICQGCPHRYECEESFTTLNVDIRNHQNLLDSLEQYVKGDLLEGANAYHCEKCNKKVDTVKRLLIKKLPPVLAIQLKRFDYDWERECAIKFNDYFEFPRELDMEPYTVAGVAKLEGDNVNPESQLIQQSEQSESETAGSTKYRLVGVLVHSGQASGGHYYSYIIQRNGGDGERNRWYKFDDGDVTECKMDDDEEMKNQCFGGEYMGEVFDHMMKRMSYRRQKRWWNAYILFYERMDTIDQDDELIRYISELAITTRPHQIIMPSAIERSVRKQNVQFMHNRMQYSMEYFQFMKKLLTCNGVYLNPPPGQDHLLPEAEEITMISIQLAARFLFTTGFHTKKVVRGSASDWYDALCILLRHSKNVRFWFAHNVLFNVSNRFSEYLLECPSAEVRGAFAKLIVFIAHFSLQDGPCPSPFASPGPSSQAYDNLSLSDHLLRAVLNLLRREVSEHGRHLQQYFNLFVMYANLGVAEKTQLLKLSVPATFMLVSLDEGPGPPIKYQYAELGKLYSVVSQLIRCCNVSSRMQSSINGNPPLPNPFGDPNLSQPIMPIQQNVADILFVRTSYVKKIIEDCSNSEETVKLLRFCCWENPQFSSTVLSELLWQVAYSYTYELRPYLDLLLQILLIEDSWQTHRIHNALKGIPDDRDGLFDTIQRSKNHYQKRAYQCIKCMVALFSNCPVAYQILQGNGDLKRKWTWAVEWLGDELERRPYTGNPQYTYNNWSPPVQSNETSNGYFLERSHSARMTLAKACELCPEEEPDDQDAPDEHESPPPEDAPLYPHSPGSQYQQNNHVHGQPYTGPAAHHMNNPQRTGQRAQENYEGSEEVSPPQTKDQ
smiles,measurement,setting,value
O=C(CCl)N1CCc2[nH]c3ccccc3c2C1,log2 ratio of Biotin-Ahx-Ub-VS probe labelling,USP9X,-0.846
same,log2 ratio of Biotin-Ahx-Ub-VS probe labelling,UniProt O00487,-0.243
same,log2 ratio of Biotin-Ahx-Ub-VS probe labelling,UniProt O00507,-1.27 (active)
same,log2 ratio of Biotin-Ahx-Ub-VS probe labelling,UniProt P51784,-0.429
same,log2 ratio of Biotin-Ahx-Ub-VS probe labelling,UniProt Q5T2D3,-0.115
same,log2 ratio of Biotin-Ahx-Ub-VS probe labelling,UniProt Q8TE49,-0.338
same,log2 ratio of Biotin-Ahx-Ub-VS probe labelling,UniProt Q9P2H5,-0.439
same,log2 ratio of Biotin-Ahx-Ub-VS probe labelling,UniProt Q9UGI0,-1.68 (active)
same,log2 ratio of Biotin-Ahx-Ub-VS probe labelling,YOD1,-0.2

# Source: the supplement of paper PMC11732987, “Enantioselective OTUD7B fragment discovery through chemoproteomics screening and high-throughput optimisation” (Communications Chemistry, 2025)
